This is part of a sample that, as a whole, favours compounds with a hit. Of some 83,000 tested, about 20% had one in any assay.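 How to read the values: 0–100, growth inhibition (40 = 60% inhibited); 0, no net growth; -100 to 0, cell death (-40 = 40% of starting cells died; -100 = all dead).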 Values without a mark were called inactive. Calls of active or inactive are those of the source.
Test system: NCI-H460 lung
Experiment: NCI-60 one-dose screen, 48 h (100 = growth as untreated, 0 = no growth, -100 = all killed)
Settings: 10 µM unless noted
Method: Growth inhibition of the NCI-H460 human Non-Small Cell Lung tumor cell line is measured as a screen for anti-cancer activity. Cells are grown in 96 well plates and exposed to the test compound for 48 hours. Compounds are tested at a single concentration, which is 10^-5 M for most compounds. The reported endpoint is percent growth (GI% or GIPRCNT), where numbers from 0 - 100% represent growth inhibition, and numbers from -100% - 0 represent cell death. For example, a value of 40 represents 60% growth inhibition. A value of 0 means no net growth occurred over the course of the experiment. A value of -40 indicates 40% of cells at the beginning of the experiment died by the end of the experiment. A value of -100 means all cells are dead at the end of the experiment.
NCI-60 Human Tumor Cell Lines Screen was performed using the standard one-dose NCI protocol, which is described in more detail at https://dtp.cancer.gov/discovery_development/nci-60/default.htm.
Compounds with GIPRCNT values below 10 were considered active. Activity score was based on GIPRCNT using the following formula: […]
Score is 0 for GIPRCNT values of 100 or above, 50 for GIPRCNT values of 0, and 100 for GIPRCNT values of -100.

Question: For `O=C(/C=C/c1ccc(Br)cc1)c1ccccc1`, which growth is on record?
Answer: 101%

Question: How did the growth turn out when `CC(CCN1CCN(CCC(C)CC(C)(C)C)C1CC(C)CC(C)(C)C)CC(C)(C)C` (stereo not given) was run?
Answer: 101%

Question: Which growth does the source give for `CCOC(=O)NNc1[nH]c(-c2ccc(OC)cc2)cc1C#N` here?
Answer: 99.1%

Question: For `Cc1c(Cc2ccccc2)c(=O)oc2c(C)c(OCc3n[nH]c(=S)o3)ccc12`, which growth is on record?
Answer: 3.31% (active)

Question: For `Cn1c2c(cc(S(=O)(=O)c3ccccc3)c1=O)CCc1c-2cnn1-c1ccc(Cl)cc1`, which growth is on record?
Answer: 20.3%

Question: With `CC(=O)Oc1cc2ccccc2cc1C(C)C` as the compound, how does the growth read?
Answer: 99%

Question: Which growth does the source give for `O=C1OC(c2ccc(-c3ccccc3)cc2)=C/C1=C/c1c2ccccc2cc2ccccc12` here?
Answer: 94.5%

Question: `COc1ccc(/C=N/c2cc(C(C)(C)C)nn2-c2ccccc2)cc1` was tested. Which growth did it give?
Answer: 97.1%

Question: How did the growth turn out when `C[C@]12CC[C@H]3[C@@H](CC[C@H]4C[C@@H](O)CC[C@@]43C)[C@@H]1CC(=O)C2` was run?
Answer: 103%

Question: Which growth does the source give for `O=C1c2ccccc2CCc2ccccc21` here?
Answer: 108%

Question: With `Nc1cc(N)c2nc(-c3ccccc3)c(NCCc3ccc(Cl)c(Cl)c3)nc2c1` as the compound, how does the growth read?
Answer: -10.9% (active)

Question: How did the growth turn out when `COc1ccc(-n2nnnc2-c2cn[nH]c2C(F)(F)F)cc1` was run?
Answer: 110%

Question: With `CCOC(=O)CSSCC(=O)OCC` as the compound, how does the growth read?
Answer: 108%

Question: How did the growth turn out when `c1ccc(C(=NNc2nc3ccccc3o2)c2ccccn2)nc1` was run?
Answer: 3.05% (active)

Question: For `C#CCCCCCCC[C@@H]1OC(=O)[C@H]([C@@H](C)CC)NC(=O)[C@H]([C@@H](C)CC)NC(=O)CC(=O)[C@@H]1C`, which growth is on record?
Answer: 103%

Question: How did the growth turn out when `CCCCCCCCCC[N+](C)(C)C` was run?
Answer: 13%

Question: For `O=C(OCC1CC2(Cl)C(Cl)=C(Cl)C1(Cl)C2(Cl)Cl)C1C(C(=O)OCC2CC3(Cl)C(Cl)=C(Cl)C2(Cl)C3(Cl)Cl)C2(Cl)C(Cl)=C(Cl)C1(Cl)C2(Cl)Cl` (stereo not given), which growth is on record?
Answer: 114%

Question: How did the growth turn out when `Cc1nnc(-c2cc3c(ccc4ccccc43)oc2=O)c2cn(-c3ccc(Cl)cc3)nc12` was run?
Answer: 94.5%

Question: For `COc1ccc2cn3c4ccc(O)cc4[nH]c(=O)c3c2c1`, which growth is on record?
Answer: -48.7% (active)

Question: Which growth does the source give for `COc1cccc2c1nc1cccc(OC)c1[n+]2[O-]` here?
Answer: 14.1%

Question: `Cc1nc2c(nnn2-c2ccccc2)c2nc(-c3ccccc3)oc(=O)c12` was tested. Which growth did it give?
Answer: 116%

Question: `COc1cc2c(/C=C3\C(=O)Nc4ccc(Br)cc43)c(Cl)n(C)c2cc1C` was tested. Which growth did it give?
Answer: 8.86% (active)

Question: With `CC(=O)Nc1nc(C)c(C(=O)NNC(=O)Nc2ccccc2)s1` as the compound, how does the growth read?
Answer: 108%

Question: How did the growth turn out when `O=C(Nc1ccc(-n2cc(-c3ccncc3)c(-c3ccc(Cl)c(O)c3)n2)cc1)c1cc(Cl)cc(Cl)c1` was run?
Answer: 14.1%

Question: For `CC(=O)OCC1O[C@@H](OC(C)=O)[C@@H](NC(=O)NS(=O)(=O)c2ccccc2)C(OC(C)=O)[C@@H]1OC(C)=O` (stereo not given in full), which growth is on record?
Answer: 117%

Question: For `COc1nc(OC)nc(-c2cc(-c3cc(OC)c(OC)c(OC)c3)no2)n1`, which growth is on record?
Answer: 101%

Question: Which growth does the source give for `CC(C)(C)c1ccc([I+]c2ccc(C(C)(C)C)cc2)cc1` here?
Answer: 4.98% (active)

Question: With `CCCCCCCCCC(C)NC(=O)CCl` (stereo not given) as the compound, how does the growth read?
Answer: 107%

Question: How did the growth turn out when `COc1cc2cn3c4ccc(O)cc4[nH]c(=O)c3c2cc1OC` was run?
Answer: -55.7% (active)

Question: For `COc1ccc(-c2nc(SCC(C)C)nc(Nc3ccc([N+](=O)[O-])cc3)c2C#N)cc1`, which growth is on record?
Answer: 57%

Question: Which growth does the source give for `CCOC(=O)c1c2c(cn1Cc1ccccc1)-c1oncc1CC2` here?
Answer: 112%

Question: With `C/C=C/C/C=C/[C@H](C)C[C@H](O)[C@@H]1C[C@@H]2O[C@H]2/C=C/[C@@H]2OC(C)(C)O[C@H]2/C=C/C[C@H](C)CC(=O)O1` as the compound, how does the growth read?
Answer: 17.4%

Question: `O=C1Nc2c(c(=O)n(-c3ccccc3)c3ccccc23)C(c2ccc(Cl)cc2)N1` (stereo not given) was tested. Which growth did it give?
Answer: 47.7%

Question: With `Cc1ccc(C(C)C)c(OCc2ccc(C(=O)N/N=C/c3cccc(O)c3O)cc2)c1` as the compound, how does the growth read?
Answer: 12.5%

Question: `COC(=O)/C(Br)=C/c1c[nH]c2ccc(Br)cc12` was tested. Which growth did it give?
Answer: 112%

Question: With `CCCCn1c(Cc2ccc(OC)cc2)nc2cc(OC)c(OC)cc2c1=O` as the compound, how does the growth read?
Answer: 99.2%

Question: Which growth does the source give for `CC(=O)Nc1ccc(C(=O)/C=C/c2ccc(N(C)C)cc2)cc1` here?
Answer: 97.6%

Question: Which growth does the source give for `O=C(/C=C/c1ccc(Cl)cc1)c1ccc(Cl)cc1` here?
Answer: 104%

Question: `CCOc1ccc(/C=N/NC(=O)c2cccc3ccccc23)cc1OCC` was tested. Which growth did it give?
Answer: 101%

Question: With `CCOC(=O)C(C)C(C)(O)c1ccccc1` (stereo not given) as the compound, how does the growth read?
Answer: 103%
